PubChem BioAssay AID602342 (Broad Institute, 2012)
About 1,000 (0.29%) of roughly 340,000 compounds were called active.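 How the source made its calls: active means mean replicate activation score at least 90 and every replicate individually at or above 90; inconclusive means only one of the two criteria met; inactive means neither criterion met.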 The list comes from a sample in which actives are over-represented; it also holds similar structures and randomly drawn compounds.

Test: compounds raising miR-122 luciferase sensor output – cell-based, single point, plate reader, miR-122 inhibitor project, primary screen (AID 602342);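 further: higher luciferase means less miR-122 activity so hits act as miR-122 inhibitors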
Conditions: Huh7 miR-122 Renilla luciferase sensor, 48 h, hits give high values, neutral wells = 0, positive control = 100; at 16.7 µM unless noted
For `CN1C(=O)c2cc(NC(=O)c3cscn3)ccc2OC[C@@H]2O[C@H](CC(=O)N3CCCCC3)CC[C@H]21`, the activation (reporter increase) was 4.63% (inactive).
For `Cc1ccc(NS(=O)(=O)c2ccc(F)cc2)nc1`, the activation (reporter increase) was 4.41% [at 12.5 µM] (inactive).
With `Cc1cc(-c2ccc(C)c(S(=O)(=O)NCCCN(Cc3ccccc3)C(C)C)c2)on1` the activation (reporter increase) was 46.4% [at 12.5 µM] (inactive).
For `CNC(=O)C[C@@H]1CC[C@@H]2[C@H](COC[C@H](O)CN2Cc2ccc(C(F)(F)F)cc2)O1`, the activation (reporter increase) was 1.05% (inactive).
For `N#CCCN(C(=O)Nc1ccc(Cl)c(Cl)c1)C1CCCCC1`, the activation (reporter increase) was -4.25% [at 12.5 µM] (inactive).
For `COc1ccc(NS(=O)(=O)c2ccc(NC(=S)NC(=O)CC(C)C)cc2)cc1`, the activation (reporter increase) was 161% [at 12.5 µM] (active).
For `CC(C)NC(=O)N(C)C[C@@H]1Oc2c(NC(=O)c3cnccn3)cccc2C(=O)N([C@@H](C)CO)C[C@@H]1C`, the activation (reporter increase) was 4.6% (inactive).
For `CCCC(=O)Nc1ccc2c(c1)C(=O)N(C)[C@H]1CC[C@@H](CC(=O)NCc3cccc(F)c3)O[C@H]1CO2`, the activation (reporter increase) was 120% (active).
For `O=C(NNC(=O)c1ccccc1O)c1ccccc1O`, the activation (reporter increase) was 530% [at 12.5 µM] (active).
In the case of `C[C@H]1CN([C@@H](C)CO)C(=O)c2cccc(NC(=O)Nc3ccc(F)cc3)c2O[C@H]1CN(C)S(=O)(=O)c1cn(C)cn1`, the activation (reporter increase) is reported as 4.09% (inactive).
With `C[C@H](CO)N1C[C@H](C)[C@H](CN(C)S(C)(=O)=O)Oc2ncc(C3=CCCCC3)cc2C1=O` the activation (reporter increase) was 2.67% (inactive).
With `COc1ccc(C)cc1S(=O)(=O)Nc1cccc(Cl)c1Cl` the activation (reporter increase) was 66.7% [at 12.5 µM] (inactive).
In the case of `C[C@@H]1CCCCO[C@H](CN(C)Cc2ccccc2)[C@H](C)CN([C@H](C)CO)C(=O)c2cc(NS(=O)(=O)c3ccc(Cl)cc3)ccc2O1`, the activation (reporter increase) is reported as -12.3% (inactive).
For `COCCn1c(SCC(=O)c2[nH]c(C)c(C(C)=O)c2C)nc2ccccc2c1=O`, the activation (reporter increase) was 272% [at 12.5 µM] (active).
For `COc1cc(OC)c(C(=O)Nc2ccccc2-c2ccccc2)cc1OC`, the activation (reporter increase) was 9.15% [at 12.5 µM] (inactive).
With `C[C@H](CO)N1C[C@H](C)[C@@H](CN(C)Cc2ccc3c(c2)OCO3)Oc2c(NC(=O)C3CCOCC3)cccc2C1=O` the activation (reporter increase) was 319% (active).
In the case of `C[C@@H]1CN([C@@H](C)CO)C(=O)c2cc(C#CC(C)(C)O)cnc2O[C@H]1CN(C)Cc1cccc(F)c1`, the activation (reporter increase) is reported as 0.476% (inactive).
With `C[C@@H]1CN([C@@H](C)CO)C(=O)c2cc(NC(=O)Nc3cccc4ccccc34)ccc2O[C@H]1CN(C)Cc1ccc(Oc2ccccc2)cc1` the activation (reporter increase) was -7.47% (inactive).
In the case of `COCCNC(=O)C[C@@H]1CC[C@H]2[C@H](COc3ccc(NS(=O)(=O)c4ccc(Cl)cc4)cc3C(=O)N2C)O1`, the activation (reporter increase) is reported as 12.5% (inactive).
For `CCN(C[C@@H]1[C@H](c2ccccc2)[C@@H](CO)N1CC1CC1)C(=O)c1ccccn1`, the activation (reporter increase) was -7.14% (inactive).
For `COc1cccc(-c2cnc3c(NC(C)=O)cc(-c4cc(F)ccc4OC)cn23)c1`, the activation (reporter increase) was 36.5% [at 12.5 µM] (inactive).
In the case of `CCCNC(=O)Nc1ccc2c(c1)C(=O)N(C)[C@@H]1CC[C@@H](CC(=O)NC)O[C@H]1CO2`, the activation (reporter increase) is reported as -13.3% (inactive).
